This excerpt belongs to a sample that is enriched for hits.
Cycloheximide cs – Cycloheximide Counterscreen for Small Molecule Inhibitors of Shiga Toxin | cell reporter, cycloheximide protein synthesis inhibition counterscreen | max response, % | hit rate 12% among 300,000 | AID 2314, 2010; in the data active = max response mostly above about 13%, no sharp cut-off; inactive = mostly below about 14%; note: read at 38.3 µM for the half of the compounds with a filed dose; 0% is about no effect
NS1 inh – qHTS Assay for Inhibitors of Influenza NS1 Protein Function | Potency, µM (doses to about 46.1 µM), for inactives: top-dose activity, positive = more growth | hit rate 0.4% among 270,000; calls by dose curve; note: potency is the fitted concentration of half-maximal effect; actives are rising curves; nearly all actives have a fitted effect of over 50% in size
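Growth recovery, yeast-based: influenza A NS1 expressed in S. cerevisiae causes slow growth, and suppressors are detected by OD600. The parent strain without NS1 is used as positive control.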
AmpC inh detg – qHTS Inhibitors of AmpC Beta-Lactamase (assay with detergent) | hit rate 0.041% among 370,000 | Potency, µM (highest dose often 114 µM), without a hit: at the top dose activity change, negative = inhibition, hits mostly inhibitors | AmpC hydrolysis of nitrocefin, absorbance 480 nm, 0.01% Triton | P00811;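 note: potency is the fitted concentration of half-maximal effect; 0% = no-compound wells and -100% = no-enzyme wells; nearly all actives have a fitted effect of over 25% in size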
Target sequence (P00811 whole entry, looked up): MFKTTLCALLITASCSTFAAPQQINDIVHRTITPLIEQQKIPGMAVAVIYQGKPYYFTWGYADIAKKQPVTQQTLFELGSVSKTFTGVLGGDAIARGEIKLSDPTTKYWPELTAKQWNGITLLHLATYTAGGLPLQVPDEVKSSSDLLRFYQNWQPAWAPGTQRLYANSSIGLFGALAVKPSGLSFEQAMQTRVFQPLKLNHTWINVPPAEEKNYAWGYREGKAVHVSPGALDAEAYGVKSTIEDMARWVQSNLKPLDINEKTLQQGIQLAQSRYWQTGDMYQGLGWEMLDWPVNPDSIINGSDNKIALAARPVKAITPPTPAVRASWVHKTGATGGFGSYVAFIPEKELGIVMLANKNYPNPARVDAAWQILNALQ
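AmpC (5.3 nM in the dispensed reagent) in 20 mM phosphate pH 7.0 with 0.01% (detergent screen) or 0.0001% Triton X-100 was preincubated with compounds for 15 min at room temperature. Nitrocefin was then added from an 800 uM solution, and hydrolysis was followed at 480 nm.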
AmpC no deterg – qHTS Inhibitors of AmpC Beta-Lactamase (assay without detergent). P00811. AmpC nitrocefin hydrolysis, absorbance 480 nm, 0.0001% Triton. Potency, µM (highest dose often 57.1 µM), for inactives: at the highest dose activity change, negative = inhibition, actives largely listed as inhibitors. hit rate 0.52% among 330,000;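 note: potency is the fitted concentration of half-maximal effect; plate controls were no compound for no effect and no enzyme for full effect; nearly all actives have a fitted effect of over 20% in size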
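AmpC (5.3 nM in the dispensed reagent) in 20 mM phosphate pH 7.0 with 0.01% (detergent screen) or 0.0001% Triton X-100 was preincubated with compounds for 15 min at room temperature. Nitrocefin was then added from an 800 uM solution, and hydrolysis was followed at 480 nm.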
Shiga inhibitor – A qHTS for Small Molecule Inhibitors of Shiga Toxin; Vero cells, Shiga toxin protein synthesis inhibition reporter; inhibition, % at 38.7 µM; hit rate 9.2% among 290,000; AID 2315, 2010; in the data active = inhibition mostly above about 28%, no sharp cut-off; inactive = mostly below about 43%; note: 0% is about no effect
The depositor's hits bear a star. Unless noted, calls come from the whole dose curve; as a rule, active = well fitted curve in the direction sought with a large enough effect; inconclusive = small, poorly fitted or top-dose-only effect, or another doubt; inactive = no such curve, though single readings can be large; an effect the other way counts as inactive or inconclusive.

For O=C(C1CCN(S(=O)(=O)Cc2ccccc2)CC1)N1CCN(c2cccc(Cl)c2)CC1 the results were AmpC inh detg 18%.
`CCCN(CCC)CCNC(=O)c1cc(Sc2ccc(Cl)cc2)nc2ccccc12` gave AmpC inh detg 13%.
For Clc1ccccc1-c1ccc(/C=N/Nc2nncc(-c3ccccc3)n2)o1 the results were Cycloheximide cs 8, AmpC inh detg -7%, AmpC no deterg -33% and Shiga inhibitor 26.
Screening CCc1cccc(NC(c2ccccc2)c2nnc(-c3ccccc3F)o2)c1 (stereo not drawn) returned AmpC inh detg -2%.
`Cc1c(C)n(Cc2ccccc2)c2ncnc(NN)c12` gave Cycloheximide cs 15*, NS1 inh -4%, AmpC inh detg -1%, AmpC no deterg -10% and Shiga inhibitor 60.
O=C(O)/C=C/c1cn(-c2ccccc2)nc1-c1ccccc1 was read as Cycloheximide cs 14, NS1 inh -46%, AmpC inh detg 1%, AmpC no deterg -12% and Shiga inhibitor 20.
`Cc1cc(C(=O)CSc2nc3ccccc3n2CCC#N)c(C)n1Cc1cccs1` gave Cycloheximide cs 46*, NS1 inh 14%, AmpC inh detg -8%, AmpC no deterg -58% and Shiga inhibitor 55*.
COC(=O)N/N=C/c1cc(C)n(-c2ccccc2)c1C was read as Cycloheximide cs 24*, NS1 inh -3%, AmpC inh detg -12%, AmpC no deterg -25% and Shiga inhibitor active.
For COc1ccc(NC(=O)CSc2nc(-c3cccc(C)c3)[nH]c2-c2ccccc2)cc1OC the results were AmpC inh detg 7%.
For COc1ccc2c(Cl)c(C(=O)NN3CCN(C)CC3)sc2c1 the results were Cycloheximide cs 23*, NS1 inh 1%, AmpC inh detg 2%, AmpC no deterg 6% and Shiga inhibitor 26.
Screening O=C1OCCN1C(=O)[C@H]1[C@H](c2ccc([N+](=O)[O-])cc2)C(c2ccc(F)cc2)=NN1c1ccc(Br)cc1 returned Cycloheximide cs 18, AmpC no deterg -43% and Shiga inhibitor inactive.
O=C(Nc1ccc2c(c1)OCCO2)C(=O)c1c[nH]c2ccccc12 was read as Cycloheximide cs 29, NS1 inh 3%, AmpC inh detg 1%, AmpC no deterg -11% and Shiga inhibitor 21*.
For Cc1cccc(-n2c(=O)c3c(c4cc(C)ccc4n3C)n(Cc3ccccc3F)c2=O)c1 the results were AmpC inh detg 7%.
Screening Cc1ccccc1OCCSc1nc(C)c(Cc2ccccc2)c(=O)[nH]1 returned AmpC inh detg -7%.
Screening COc1cc(/C=N/Nc2nc(=O)[nH]nc2C)ccc1O returned Cycloheximide cs 37*, NS1 inh 6%, AmpC inh detg -7%, AmpC no deterg -15% and Shiga inhibitor 70*.
`CCC1=[N+](CC(=O)c2ccc(Br)cc2)CCn2c(C)ccc21` gave Cycloheximide cs 15*, NS1 inh 7%, AmpC inh detg 5%, AmpC no deterg 28% and Shiga inhibitor 52*.
Screening Nc1cc(Cl)ccc1C(=O)OCC(=O)N1CCCC1 returned Cycloheximide cs 17*, NS1 inh -23%, AmpC inh detg -2%, AmpC no deterg -8% and Shiga inhibitor 35.
`CCOC(=O)c1ccc(NC(=O)c2ccco2)cc1` gave Cycloheximide cs 42*, NS1 inh -56%, AmpC inh detg 4%, AmpC no deterg -4% and Shiga inhibitor 107*.
Screening Cc1cc(-c2nc3ccccc3o2)c2ccccc2n1 returned Cycloheximide cs -3, NS1 inh -40%, AmpC inh detg -1%, AmpC no deterg -1% and Shiga inhibitor 13.
Screening C[C@@H]1NCC[C@H](CC(=O)O)[C@H]1CC(=O)O returned NS1 inh 1%.
CCCCC(=O)Nc1sc2c(c1C(N)=O)CCC2 was read as Cycloheximide cs 32*, NS1 inh -25%, AmpC inh detg 2%, AmpC no deterg -7% and Shiga inhibitor 45*.
Cc1cc(C(=O)NN)n[nH]1 was read as Cycloheximide cs 20*, NS1 inh 1%, AmpC inh detg 3%, AmpC no deterg -13% and Shiga inhibitor 61*.
For Cc1ccc(NC(=O)CSCC(=O)NCCc2ccccc2)c(C)c1 the results were AmpC inh detg -23% and AmpC no deterg 0%.
For O=C(CSc1nnc(COc2ccc(Cl)cc2)o1)Nc1ccccc1 the results were AmpC inh detg 0%.
CCc1c(C)nc(SCC(=O)N2CCCCC2)[nH]c1=O was read as Cycloheximide cs 2, NS1 inh -6%, AmpC inh detg inconclusive, AmpC no deterg -23% and Shiga inhibitor -8.
CN(C)c1ccc(NC(=O)CCN2C(=O)c3cccc([N+](=O)[O-])c3C2=O)cc1 was read as Cycloheximide cs 16*, NS1 inh -4%, AmpC inh detg inconclusive, AmpC no deterg -19% and Shiga inhibitor 23.
`CN(C)CCN(Cc1ccco1)C(=O)c1cc2c(s1)-c1ccccc1OC2` gave AmpC inh detg 20%.
For Cc1cc(NC(=O)CCN2C(=O)C3C4C=CC(C4)C3C2=O)ccc1Br (stereo not drawn) the results were Cycloheximide cs 23*, NS1 inh -6%, AmpC inh detg -7%, AmpC no deterg 30% and Shiga inhibitor 52.
Cc1nonc1C(=O)N/N=C/c1ccccc1 was read as Cycloheximide cs 39*, NS1 inh -1%, AmpC inh detg 6%, AmpC no deterg -6% and Shiga inhibitor 87*.
COc1cc(C(=O)NNC(=O)NC2CCCCC2)cc(OC)c1OC was read as Cycloheximide cs -1, NS1 inh 4%, AmpC inh detg 1%, AmpC no deterg 0.25µM* and Shiga inhibitor -5.
`CN(C)c1ccc(/C=N/N2C(=O)c3ccccc3C2=O)cc1` gave Cycloheximide cs 55*, NS1 inh -8%, AmpC inh detg -5%, AmpC no deterg -9% and Shiga inhibitor 76*.
`Cc1ccn2c(NCc3ccccc3)c(-c3cccs3)nc2c1` gave Cycloheximide cs 30*, NS1 inh -7%, AmpC inh detg 3%, AmpC no deterg -20% and Shiga inhibitor 55*.
For CSc1ccc(/C=C2/C(C)=C(CC(=O)O)c3cc(F)ccc32)cc1 the results were Cycloheximide cs 10 and Shiga inhibitor -10.
`O=C(NNC(=O)c1ccccc1[N+](=O)[O-])c1cccs1` gave Cycloheximide cs 14, AmpC inh detg 4%, AmpC no deterg -24% and Shiga inhibitor 13.
`COc1ccc(-c2noc(CC(=O)N(C)c3cccc(C)c3)n2)cc1` gave AmpC inh detg 21%.

Assay outcomes: PubChem, National Center for Advancing Translational Sciences (NCATS)
